# According to PubChem BioAssay (NCI):
# The panel holds about 83,000 compounds, 20% with a hit somewhere; the sample as a whole holds those more often.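 Cell lines were cultured in 96-well plates, exposed to a single compound concentration, and assessed for percent growth 48 hours later.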 Values without a mark were called inactive. Activity calls are given as the source filed them. The calls were made as follows: active = growth percent below 10; inactive = the rest.
# Test system: HL-60(TB) leukemia
# Experiment: NCI-60 one-dose screen, 48 h (100 = growth as untreated, 0 = no growth, -100 = all killed)
# Conditions: 10 µM unless noted
row,Compound,growth
1,CCOC(=O)CSc1c(-c2ccccc2)c2cc(Cl)ccc2[nH]c1=O,84.7%
2,COc1cc(C2CC(c3cccc(Nc4ccncc4)c3)=Nc3c(N)ncnc3N2)cc(OC)c1OC (stereo not given),83.7%
3,CNC(=O)c1cc(Oc2ccc3nc(Nc4ccc(Cl)c(C(F)(F)F)c4)ccc3c2)ccn1,62.6%
4,O=Nc1c(-c2c(O)[nH]c3ccc([N+](=O)[O-])cc23)[nH]c2ccc(O)cc12,3.67% (active)
5,Cc1nn(-c2ccccc2)c2c1N=c1s/c(=C\c3ccc(C(F)(F)F)cc3)c(=O)n1CN2,91.2%
6,COC(=O)C1=C(C(=O)Nc2cccnc2)C2OC1(C(Cc1ccccc1)Oc1ccccc1)C1OC21 (stereo not given),-56.2% (active)
7,O=c1c2cc(F)ccc2sc2c(NCCN3CCOCC3)nc3ccccc3c12,65.3%
8,COc1ccccc1-n1c(-c2ccc(O)cc2C)cn2c3c(=O)[nH]c(=O)n(C)c3nc12,79.9%
9,CCCCCCCCCCCCCCCCCCOc1ccc(CC(=O)OCC[N+]2(C)CCCC2)cc1,101%
10,COCC(=O)Oc1cc(-c2ccc(C)cc2C)c(OC(=O)COC)c(-c2ccc(C)cc2C)c1,36.9%
11,CCN(CC)CCCNC(=O)c1c2c(n3ccccc13)C(=O)c1ncccc1C2=O,-33.8% (active)
12,CN(CCNc1ccc(C(=N)N)cc1)c1ccc(C(=N)N)cc1,91%
13,CCn1cc(-c2ccnc(NCCNS(=O)(=O)c3ccc(Br)cc3)c2)c(-c2cccc(OC)c2)n1,81.4%
14,O=C1Nc2c(ccc(Cl)c2Cl)/C1=C/c1ccc([N+](=O)[O-])cc1,74.1%
15,Nc1ccc(Cl)c(S(=O)(=O)O)c1,90.5%
16,CN(C)c1nc(-c2cccs2)n2nc(-c3ccco3)cc2n1,95.3%
17,Cc1nc2ccccc2n1CC1NC(=O)NC1=O (stereo not given),95.1%
18,c1csc(-c2cn3nc(-c4c[nH]c5ccccc45)sc3n2)c1,7.07% (active)
19,Cc1cc2nc3c4cc([N+](=O)[O-])cc([N+](=O)[O-])c4n(CCN(C)C)c3nc2cc1C,98.2%
20,CCCCCCCCCCCCCCCC(=O)OCC1OC(n2cnc3c(=S)nc(N)[nH]c32)C(OC(=O)CCCCCCCCCCCCCCC)C1OC(=O)CCCCCCCCCCCCCCC (stereo not given),86%
21,Nc1cccc(C(=O)Nc2ccc3c(O)c(N=Nc4ccc(N=Nc5ccc(S(=O)(=O)O)cc5)cc4)c(S(=O)(=O)O)cc3c2)c1,88.7%
22,CC1(O)COCCCCOc2c(CN)cccc2NC(=O)c2nc(cnc2N)-c2ccc(cc2)S(=O)(=O)C(C)(C)C1 (stereo not given),-54.7% (active)
23,CN1C(=O)N(C)C2C1NN=c1s/c(=C\c3ccc(C(F)(F)F)cc3)c(=O)n12 (stereo not given),-6.25% (active)
24,Cc1cc2ccccc2cn1,91.6%
25,COc1cc(-c2nn(-c3cccc(NC(=O)CCN4CCN(C)CC4)c3)cc2-c2ccncc2)ccc1Cl,-24.5% (active)
